Results taken from PubChem BioAssay (NCI).
Compounds without any hit were thinned out: in the full panel of roughly 83,000, 20% have a hit.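 48-hour exposure, single concentration, 96-well plates; percent growth endpoint where 0 means no net growth. Active: below 10.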 Unmarked numbers belong to inactive results. Active and inactive are the calls of the source.

Tests used:
Assay in all cases: NCI-60 one-dose screen, 48 h (100 = growth as untreated, 0 = no growth, -100 = all killed)
Settings in all cases: 10 µM
[1] = tested on: DU-145 prostate
[2] = tested on: K-562 leukemia
[3] = tested on: MALME-3M melanoma
[4] = tested on: MDA-MB-231 breast
[5] = tested on: RXF 393 renal
[6] = tested on: SF-268 CNS
[7] = tested on: SF-295 CNS
[8] = tested on: SF-539 CNS
[9] = tested on: UACC-257 melanoma
[10] = tested on: M14 melanoma
[11] = tested on: HCT-15 colon
[12] = tested on: HT29 colon
[13] = tested on: SNB-75 CNS
[14] = tested on: SNB-19 CNS
[15] = tested on: U251 CNS
[16] = tested on: PC-3 prostate
[17] = tested on: SK-MEL-5 melanoma
[18] = tested on: LOX IMVI melanoma
[19] = tested on: SK-MEL-28 melanoma
[20] = tested on: UACC-62 melanoma

Row | Structure (SMILES) | growth [1] [%] | growth [2] | growth [3] | growth [4] | growth [5] | growth [6] | growth [7] | growth [8] | growth [9] | growth [10] | growth [11] | growth [12] | growth [13] | growth [14] [%] | growth [15] | growth [16] | growth [17] | growth [18] | growth [19] | growth [20]
1 | O=C(O)CCCN1C(=O)NC2(C1=O)c1ccccc1-c1ccccc12 | 105 | 99% | 97.3% | 107% | 101% | 95.3% | 95.2% | 99.7% | 91.2% | 103% | 102% | 93.3% | 88.9% | 104 | 94.7% | 94.4% | 96% | 94.8% | 107% | 
2 | Cc1[nH]nc2c(=S)[nH]c(=O)[nH]c12 | 106 | 105% | 88.2% | 104% | 107% | 104% | 91% | 101% | 90% | 100% | 103% | 108% | 89.7% | 101 | 100% | 97.1% | 94.4% | 99.9% | 102% | 
3 | CCOc1cc(Br)c(C(C)NC(=O)c2cccc(OC)c2)cc1OCC (stereo not drawn) | 93.4 | 8.6% (active) | -9.34% (active) | 39% | 41.6% | 75.5% | 92.1% | 76.2% | -66.9% (active) | -67.2% (active) | 59.8% | 17.7% | 76.7% | 98.3 | 58.4% | 64.9% | 45.1% | 73.4% | 5.81% (active) | 
4 | COc1ccc(-c2nc(NC(=O)CS(=O)(=O)c3ccc(F)cc3)sc2C)cc1 | 79 | 26.4% | 55.2% | -37.1% (active) | 14.4% | 65.3% | 25.1% | 73.6% | 65.1% | 44% | 18.7% | 4.71% (active) | 79.6% | 86.8 | 47.8% | 44.1% | 35.9% | 51.6% | 88.5% | 
5 | COc1ccc2nc(NC(=O)Nc3c(F)cccc3F)sc2c1 | 105 | 94.5% | 105% | 119% | 106% | 109% | 102% | 104% | 102% | 104% | 101% | 102% | 118% | 97.2 | 95% | 95% | 91.2% | 106% | 103% | 
6 | O=C(Nc1ccc(Oc2ccc(Nc3nc4ccccc4s3)cc2)cc1)Nc1ccc(Cl)c(Cl)c1 | 39.1 | 21.9% | 47.9% | 22.8% | 56.5% | 35.9% | 17.8% | 50.9% | 61.3% | 26.3% | 20.7% | 31.7% | 44.1% | 27.1 | 29.5% | 23.4% |  | 26.2% | 45.9% | 21.1%
7 | COc1ccc(S(=O)(=O)Nc2ccc(OCc3nnc(-c4ccc(Cl)cc4)o3)c(F)c2)cc1 | 76.7 | 43.2% | 67.8% | 54.6% | 63.1% | 59.9% | 43.8% | 70.5% | 23.3% | 78% | 65.5% | 83.7% | 67.1% | 65.8 | 68.4% | 52.3% | 15.7% | 52.7% | 83.8% | 
8 | CCc1ccc(-c2nnc(COc3ccc(-c4nc5ccc(C)cc5[nH]4)cc3OC)o2)cc1 | 48.5 | 33.1% | 9.91% (active) | 9.26% (active) | 24.4% | 55.6% | 20% | -28.2% (active) | 95.7% | 49.5% | 21.9% | 48.9% | -50% (active) | 77.5 | 25.5% | 36.6% | 15.3% | 48.2% | 77.4% | 
9 | COCc1cc2c(cc1Br)OCO2 | 112 | 107% | 98.6% | 110% | 107% | 100% | 99.1% | 95.5% | 101% | 100% | 100% | 106% | 87.1% | 105 | 99.1% | 86.8% | 107% | 95.6% | 99.1% | 
10 | C#CCNCCN1C(=O)c2ccc3c4c(ccc(c24)C1=O)C(=O)N(CCNCC#C)C3=O | 54.7 | 25% | -12.9% (active) | 58% | 52.1% | 47.9% | 27% | 47.7% | 14.4% | 32.6% | 19.5% | 2.13% (active) | 75.4% | 46 | 29.5% | 47.7% | -81.3% (active) | -3.21% (active) | 83.9% | 
11 | COc1cccc(C(=O)N(c2ccc(F)c(F)c2)C(C(=O)NC(C)(C)C)c2cc3c(C)cc(C)cc3nc2Cl)c1 (stereo not drawn) | 75.5 | 55.8% | 95% | 47.4% | 72.3% | 64.7% | 54% | 79.4% | 79.6% | 64.9% | 56.5% | 71.1% | 62.9% | 74.1 | 69% | 30.9% | 58.2% |  | 85.6% | 66.6%
12 | CC(C)c1[nH]nc2c(NCc3ccc(-c4ccccn4)cc3)nc(SCCN(C)C)nc12 | 11.4 | 5.19% (active) | -52.2% (active) | 1.25% (active) | -69.1% (active) | 6.37% (active) | 2.15% (active) | -43.5% (active) | -4.44% (active) | -32.9% (active) | 6.46% (active) | -15.7% (active) | -55.9% (active) | 13.7 | 7.48% (active) | 2.89% (active) | 1.36% (active) | -7.56% (active) | 5.17% (active) | 
13 | CCCCCCCCCCSC(=N)N (tested in a mixture with another compound) | 79.6 | 9.73% (active) | 82.7% | 7.07% (active) | 64.5% | 79.1% | 94.4% | 83.4% | 99.5% | 65.5% | 12% | 3.13% (active) | 91.2% | 75.8 | 31.6% | 65.5% |  | 48.9% | 72.1% | 9.19% (active)
14 | COc1cc(Nc2ccnc(N3CCN(c4ccnc5cc(Cl)ccc45)CC3)n2)cc(OC)c1 | 34.1 | 2.73% (active) | -4.19% (active) | 18.5% | -18.3% (active) | 27.7% | -19.2% (active) | -22.1% (active) | 1.09% (active) | -3.5% (active) | 9.9% (active) | -15.1% (active) | -13.9% (active) | 39.1 | 12.6% | 3.31% (active) | -55.2% (active) | 3.24% (active) | 11.9% | 
15 | Cc1ccccc1C1=N[C@@H](Cc2ccccc2)C(=O)c2c(nc3ccccn23)N1 | 113 | 113% | 109% | 104% | 105% | 104% | 96.5% | 99.4% | 87.3% | 102% | 100% | 115% | 70.8% | 109 | 100% | 89.4% | 103% |  | 113% | 
16 | C[N+]1(CC2CO2)CCCCCC1 (stereo not drawn) | 107 | 119% | 95.8% | 116% | 103% | 104% | 103% | 95.8% | 99.4% | 106% | 94.9% | 112% | 92.9% | 104 | 107% | 102% | 98.1% | 105% | 104% | 
